About 83,000 compounds went through this panel and 20% of them were active in at least one assay; those are over-represented in the sample as a whole.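 How to read the values: 0–100, growth inhibition (40 = 60% inhibited); 0, no net growth; -100 to 0, cell death (-40 = 40% of starting cells died; -100 = all dead).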 Calls of active or inactive are those of the source. Rule for the calls: active = growth percent below 10; inactive = the rest.
What was measured:
Assay in all cases: NCI-60 one-dose screen, 48 h (100 = growth as untreated, 0 = no growth, -100 = all killed)
Conditions in all cases: 10 µM unless noted
SK-MEL-2 melanoma = test system: SK-MEL-2 melanoma
EKVX NSCLC = test system: EKVX NSCLC
SN12C renal = test system: SN12C renal
UO-31 renal = test system: UO-31 renal
TK-10 renal = test system: TK-10 renal
ACHN renal = test system: ACHN renal
CAKI-1 renal = test system: CAKI-1 renal
A498 renal = test system: A498 renal
CCRF-CEM leukemia = test system: CCRF-CEM leukemia
MOLT-4 leukemia = test system: MOLT-4 leukemia

Measured: growth

CCC1N=C(N)N=C(N)N1c1ccc(Cl)cc1 (stereo not given)
inactive: SK-MEL-2 melanoma 100% | EKVX NSCLC 68.4% | SN12C renal 96.9% | UO-31 renal 89% | TK-10 renal 97% | ACHN renal 108% | CAKI-1 renal 96.3% | A498 renal 77.1% | CCRF-CEM leukemia 107% | MOLT-4 leukemia 79.6%

CSc1nc(N)c2[nH]c(-c3cc4ccccc4[nH]c3=O)nc2n1
inactive: SK-MEL-2 melanoma 74.2% | EKVX NSCLC 103% | SN12C renal 85.1% | UO-31 renal 57.3% | TK-10 renal 106% | ACHN renal 61.1% | CAKI-1 renal 68.9% | A498 renal 92.4% | CCRF-CEM leukemia 91.6% | MOLT-4 leukemia 79.8%

O=C1CCCN1C(O)CCN(Cc1ccccc1)Cc1ccc(Cl)cc1 (stereo not given)
inactive: SK-MEL-2 melanoma 101% | EKVX NSCLC 101% | SN12C renal 101% | UO-31 renal 84.9% | TK-10 renal 109% | ACHN renal 108% | CAKI-1 renal 97.3% | A498 renal 109% | CCRF-CEM leukemia 91.7% | MOLT-4 leukemia 89.9%

Cn1c(=O)c2c(nc(N/N=C/c3ccccc3Cl)n2C)n(C)c1=O
inactive: SK-MEL-2 melanoma 81.6% | EKVX NSCLC 106% | SN12C renal 99% | UO-31 renal 81.5% | TK-10 renal 101% | ACHN renal 103% | CAKI-1 renal 97.8% | A498 renal 170% | CCRF-CEM leukemia 94.5% | MOLT-4 leukemia 95.7%

CC(C)(C)c1nn(-c2ccccc2)c2c1C(=O)CSC(c1ccccc1Cl)N2 (stereo not given)
inactive: SK-MEL-2 melanoma 45.5% | EKVX NSCLC 30.8% | SN12C renal 53.8% | UO-31 renal 29.2% | TK-10 renal 77.5% | ACHN renal 53.7% | CAKI-1 renal 10% | A498 renal 56.9% | CCRF-CEM leukemia 11.4% | MOLT-4 leukemia 20.9%

N=c1nc(N2CCCCC2)cc(N)n1O
inactive: SK-MEL-2 melanoma 118% | EKVX NSCLC 108% | SN12C renal 98.8% | UO-31 renal 104% | TK-10 renal 112% | ACHN renal 97.5% | CAKI-1 renal 101% | A498 renal 117% | CCRF-CEM leukemia 112% | MOLT-4 leukemia 93%

NC(N)=N/N=C/c1cccc(Cl)c1Cl
inactive: SK-MEL-2 melanoma 106% | EKVX NSCLC 69.2% | SN12C renal 90.1% | UO-31 renal 66.3% | TK-10 renal 88% | ACHN renal 84.2% | CAKI-1 renal 59.1% | A498 renal 61.6% | CCRF-CEM leukemia 52.7% | MOLT-4 leukemia 47.6%

COc1cnc2c(c1)C(=O)c1c-2n(CCCN2CCNCC2)c(=O)c2cc(Cl)ccc12
inactive: SK-MEL-2 melanoma 43.9% | EKVX NSCLC 29% | SN12C renal 16.5% | TK-10 renal 47.5% | CAKI-1 renal 33.1% | A498 renal 13.6%
active: UO-31 renal -59% | ACHN renal -100% | CCRF-CEM leukemia -69.4% | MOLT-4 leukemia -54.2%

CCOC(=O)C1OC2(CCCC2)OC1C(=O)OCC (stereo not given)
inactive: SK-MEL-2 melanoma 94.9% | EKVX NSCLC 108% | SN12C renal 101% | UO-31 renal 83% | TK-10 renal 102% | ACHN renal 109% | CAKI-1 renal 102% | A498 renal 107% | CCRF-CEM leukemia 86.3% | MOLT-4 leukemia 92.2%

COc1cccc(/C=N\Nc2ccc([N+](=O)[O-])cn2)c1O
inactive: SK-MEL-2 melanoma 77.1% | EKVX NSCLC 83.9% | SN12C renal 55% | UO-31 renal 26.9% | TK-10 renal 73.5% | ACHN renal 28.5% | CAKI-1 renal 27.8% | A498 renal 39.8% | CCRF-CEM leukemia 79.3% | MOLT-4 leukemia 58%

O=C(NCCN1CCCC1)n1cc(-c2ccncc2)c(-c2cc(O)cc(Cl)c2)n1
inactive: SK-MEL-2 melanoma 90.8% | EKVX NSCLC 119% | SN12C renal 82.5% | UO-31 renal 100% | TK-10 renal 78.6% | ACHN renal 82.2% | CAKI-1 renal 109% | A498 renal 103% | CCRF-CEM leukemia 85.7% | MOLT-4 leukemia 82.7%

CCCCOc1nc2ccccc2cc1/C=C/c1cc(/C=C/c2cc3ccccc3nc2OCCCC)n(-c2ccccc2)n1
inactive: SK-MEL-2 melanoma 101% | EKVX NSCLC 105% | SN12C renal 95.3% | UO-31 renal 75.2% | TK-10 renal 119% | ACHN renal 103% | CAKI-1 renal 88.3% | A498 renal 95.9% | CCRF-CEM leukemia 101% | MOLT-4 leukemia 99%

COc1cc(C2CC(c3cccc(Nc4ccnc5cc(Cl)ccc45)c3)=NN2C=O)cc(OC)c1OC (stereo not given)
inactive: EKVX NSCLC 32% | SN12C renal 19.7%
active: SK-MEL-2 melanoma -18.1% | UO-31 renal 2.53% | TK-10 renal 2.13% | ACHN renal -6.99% | CAKI-1 renal -31.1% | A498 renal -16.4% | CCRF-CEM leukemia 2.72% | MOLT-4 leukemia 9.97%

CCC(=O)OCc1ccc(OC)cc1
inactive: SK-MEL-2 melanoma 112% | EKVX NSCLC 107% | SN12C renal 91% | UO-31 renal 82% | TK-10 renal 107% | ACHN renal 103% | CAKI-1 renal 96.6% | A498 renal 144% | CCRF-CEM leukemia 99.4% | MOLT-4 leukemia 95.3%

O=C(CCCCCCN1CC(=O)N2[C@@H](c3ccc(Cl)c(Cl)c3)c3[nH]c4ccccc4c3C[C@H]2C1=O)NO
inactive: SK-MEL-2 melanoma 79.9% | EKVX NSCLC 64.6% | SN12C renal 60.8% | UO-31 renal 57% | TK-10 renal 40.3% | ACHN renal 70.2% | CAKI-1 renal 48.7% | A498 renal 86%
active: CCRF-CEM leukemia 7.73% | MOLT-4 leukemia 8.86%

COc1ccc(-c2cc(-c3cn(-c4cccc(Cl)c4)nc3-c3ccc(OC)cc3)[nH]c(=S)n2)cc1
inactive: SK-MEL-2 melanoma 88.9% | EKVX NSCLC 90.4% | SN12C renal 73.6% | UO-31 renal 84.7% | TK-10 renal 93.8% | ACHN renal 80.5% | CAKI-1 renal 104% | A498 renal 69.3% | CCRF-CEM leukemia 73.6% | MOLT-4 leukemia 42.4%

CCN(CC)CC(=O)Nc1c(C)cc(C(=O)NN)cc1C
inactive: SK-MEL-2 melanoma 117% | EKVX NSCLC 102% | SN12C renal 98.3% | UO-31 renal 84.7% | TK-10 renal 102% | ACHN renal 107% | CAKI-1 renal 95.8% | A498 renal 99.7% | CCRF-CEM leukemia 114% | MOLT-4 leukemia 85.2%

COc1ccccc1CNCCCN1C(=O)c2ccc3c4c(ccc(c24)C1=O)C(=O)N(CCCCNCCCN)C3=O
inactive: EKVX NSCLC 48.1% | UO-31 renal 48.3% | TK-10 renal 36.7% | ACHN renal 28.1% | CAKI-1 renal 94.1% | A498 renal 87.9%
active: SK-MEL-2 melanoma -46.1% | SN12C renal -80.2% | CCRF-CEM leukemia 2.26% | MOLT-4 leukemia -21.7%

Nc1nc(N)c2cc(NCc3ccc(Cl)c(Cl)c3)ccc2n1
active: SK-MEL-2 melanoma -79.2% | EKVX NSCLC -78.8% | SN12C renal -79.5% | UO-31 renal -75.4% | TK-10 renal -93.8% | ACHN renal -94.8% | CAKI-1 renal -68.4% | CCRF-CEM leukemia -49.2% | MOLT-4 leukemia -55.6%
inactive: A498 renal 34.2%

COc1cccc(-c2cc(-c3cccs3)c(C#N)c(=O)[nH]2)c1
inactive: SK-MEL-2 melanoma 107% | EKVX NSCLC 106% | SN12C renal 103% | UO-31 renal 89.4% | TK-10 renal 122% | ACHN renal 102% | CAKI-1 renal 96.8% | A498 renal 100% | CCRF-CEM leukemia 100% | MOLT-4 leukemia 107%

CSc1ccc(/C=C2\C=C(CC(=O)NCc3ccc(C(=O)c4ccccc4)cc3)c3cc(F)ccc32)cc1
active: SK-MEL-2 melanoma -3.62% | SN12C renal 9.57% | ACHN renal 2.09% | CAKI-1 renal 7.79% | A498 renal -10.5% | MOLT-4 leukemia 9.47%
inactive: EKVX NSCLC 25.5% | UO-31 renal 26.6% | TK-10 renal 13.8% | CCRF-CEM leukemia 11.5%

Cc1ccc(C(=O)CC(=O)C(F)(F)C(F)(F)C(F)(F)F)s1
inactive: SK-MEL-2 melanoma 113% | EKVX NSCLC 94.6% | SN12C renal 96.4% | UO-31 renal 74.9% | TK-10 renal 118% | ACHN renal 110% | CAKI-1 renal 99.2% | A498 renal 112% | CCRF-CEM leukemia 103% | MOLT-4 leukemia 109%

O=C(/C=C/c1cn(-c2ccccc2)nc1-c1ccccc1)OCc1cn(-c2cccc([N+](=O)[O-])c2)nn1
inactive: SK-MEL-2 melanoma 87.8% | EKVX NSCLC 85.9% | SN12C renal 92.7% | UO-31 renal 68.7% | TK-10 renal 98.6% | ACHN renal 90.1% | CAKI-1 renal 82.5% | A498 renal 66.7% | CCRF-CEM leukemia 81.1% | MOLT-4 leukemia 85.8%

CCCCn1cnc2c(SCc3ccc([N+](=O)[O-])cc3)nc(N)nc21
inactive: SK-MEL-2 melanoma 91.5% | EKVX NSCLC 103% | SN12C renal 87% | UO-31 renal 65.2% | TK-10 renal 85% | ACHN renal 87.5% | CAKI-1 renal 87.7% | A498 renal 86.3% | CCRF-CEM leukemia 86.3% | MOLT-4 leukemia 24.3%

C/C(=N\NC(=O)CSc1nc2ccccc2c(=O)n1CCc1ccc(S(N)(=O)=O)cc1)c1ccc(Br)cc1
inactive: SK-MEL-2 melanoma 80.4% | EKVX NSCLC 88.2% | SN12C renal 92.2% | UO-31 renal 78.3% | TK-10 renal 106% | ACHN renal 93.6% | CAKI-1 renal 79.8% | A498 renal 97.5% | CCRF-CEM leukemia 76.7% | MOLT-4 leukemia 55.3%

Clc1ccc(-c2cnc3c(-c4ccnc(N5CCNCC5)c4)cnn3c2)cc1
active: SK-MEL-2 melanoma -57.4% | UO-31 renal -42.6% | TK-10 renal 1.85% | ACHN renal -0.355% | CAKI-1 renal -19.2% | CCRF-CEM leukemia 0.88% | MOLT-4 leukemia -5.54%
inactive: EKVX NSCLC 80.8% | SN12C renal 10.9% | A498 renal 92.2%

COc1ccc(/C(C)=N/NC(=O)c2ccc(S(C)(=O)=O)cc2)cc1OC
inactive: SK-MEL-2 melanoma 101% | EKVX NSCLC 96.3% | SN12C renal 100% | UO-31 renal 91.9% | TK-10 renal 102% | ACHN renal 108% | CAKI-1 renal 91.6% | A498 renal 94.1% | CCRF-CEM leukemia 115% | MOLT-4 leukemia 71.1%

Clc1ccc(Cl)c(N=Cc2ccc3c(c2)OCO3)c1
inactive: SK-MEL-2 melanoma 109% | EKVX NSCLC 98.8% | SN12C renal 105% | UO-31 renal 86.6% | TK-10 renal 107% | ACHN renal 114% | CAKI-1 renal 94.6% | A498 renal 91.6% | CCRF-CEM leukemia 106% | MOLT-4 leukemia 106%
